# Bioassay records from PubChem BioAssay.
# HCMV antiviral – human cytomegalovirus inhibition; HFF cells, HCMV-luciferase reporter, 72 h; active compounds read low; activity change, negative = inhibition, % at 57.5 µM; hit rate 4.5% among 410,000; AID 1259415; in the data active = activity change below about -60%; inconclusive = no clear call, values can overlap the other calls; inactive = above about -39%
#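 Steps: HFFs plated, 16 h 37C; compounds added; HCMV-luciferase added to MOI 1 PFU/cell; 72 h 37C; OneGlo reagent, 5 min room temperature; luminescence read, normalized to controls.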
# FMDV inh – antivirals against foot and mouth disease virus. FMDV antiviral cell-based qHTS. AID 1159524. hit rate 1.2% among 410,000. Potency, µM (doses to about 57.9 µM), hits mostly inhibitors; calls by dose curve; tested in HEK293T cells; also: read-out not given here; nearly all actives have a fitted effect of over 45% in size
# VACV Venus inh – inhibitors of vaccinia virus (Venus reporter) | Vaccinia virus Venus reporter expression, fluorescence | Potency, µM (doses to about 36.5 µM), hits mostly inhibitors | hit rate 0.46% among 330,000 | AID 720580; calls by dose curve; tested in A549 cells; also: nearly all actives have a fitted effect of over 30% in size
# HCV inh – HCV inhibition. Huh7.5.1 HCVcc-Cre infection, luciferase reporter, 44 h. Potency, µM (series often up to 41.8 µM), most hits filed as inhibitors. hit rate 3.4% among 340,000. AID 651820; active = well fitted inhibition curve with a large enough effect; inconclusive = small, poorly fitted or top-dose-only effect, or another doubt; inactive = no such curve, though single readings can be large or run the other way
#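 A cell-based infection assay in which seeded cells (1,000 per well) receive test compound after 4 h, are inoculated with HCVcc-Cre at approximately 0.5 moi, and are incubated 44 h before luminescence detection.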
# Vaccinia mCherry – vaccinia inhibition (mCherry reporter). Vaccinia virus mCherry reporter infection, fluorescence. hit rate 0.63% among 310,000. Potency, µM (top dose mostly 36.5 µM), hits mostly inhibitors. AID 720579; calls by dose curve; tested in A549 cells; also: nearly all actives have a fitted effect of over 35% in size
# A number is an active result; - = inactive; ? = inconclusive; . = not tested or not shown; ! = a repeat was not active; [ ] = dose if it differs, or a comment. An excerpt weighted towards active compounds, which were near 7.3% of everything screened.
SMILES,HCMV antiviral,FMDV inh,VACV Venus inh,HCV inh,Vaccinia mCherry
O=C(COc1ccc(Br)cc1)N1CCN(Cc2c[nH]c3ccccc23)CC1,-,-,?,-,14.1µM
O=C(COc1ccc(Cl)cc1Cl)NN=C1c2ccccc2-c2ccccc21,-61.3,?,-,-,-
CCN(CC)S(=O)(=O)c1ccc(C2=NOC3(C2)N(C)c2ccccc2C3(C)C)cc1 (stereo unspecified),-75.9,-,-,-,-
CC(=O)Nc1ccccc1-c1nc(CNC(=O)c2cccc(-n3cccn3)c2)c(C)o1,.,?,-,.,-
CC(C)=CCC/C(C)=C/CNC(=O)C[C@H]1C[C@H](C(=O)N(C(C)C)C(C)C)[C@@]2(C)c3[nH]c4ccc(Cl)cc4c3CCN2C1=O,-,?,?,-,?
Cc1ccc(/C=C2/SC(=S)N(CCCC(=O)Nc3ccc(O)cc3)C2=O)cc1,-100,-,?,-,?
CCN(CC)S(=O)(=O)N1CCC(C(=O)NCC2COc3ccccc3O2)CC1 (stereo unspecified),.,-,.,?,.
O=C(NCc1ccc(F)cc1)c1ccccc1OCc1ccccc1,-63,?,-,-,-
N/C(COc1cc(Cl)cc(Cl)c1)=N\O,-64.9,-,-,-,-
CCN(c1ccccc1)c1cc2ccccc2c(=O)[nH]1,-64,-,-,-,-
CCN(Cc1ccccc1)C(=O)c1ccc(NC(=O)c2ccc(OC)cc2)cc1,?,-,.,13µM,.
Cc1c(C(=O)NCc2cccnc2)oc2ccc(S(=O)(=O)N3CCCCC3)cc12,-83,?,.,?,.
CC(=O)N1c2ccc(S(=O)(=O)NCC3CCC(C(=O)Nc4cc(C)ccn4)CC3)cc2CC1C (stereo unspecified),-91.3,?,?,?,-
CC(C)CCNC(=S)Nc1ccc([N+](=O)[O-])cc1,-98,-,?,?,?
NC1CONC1=O (stereo unspecified),.,-,-,.,-
Cc1cccc(Nc2nnc(-n3nc(C)cc3C)c3ccccc23)c1,-,-,-,.,-
COc1cc(C2=NOC(C(=O)N3CCCc4ccccc43)C2)cc(OC)c1OC (stereo unspecified),-,-,.,2µM,.
Cc1onc(-c2c(F)cccc2Cl)c1-c1nnc(-c2ccc(C(F)(F)F)cc2)o1,?,?,-,-,?
COc1ccc(NC(=O)c2ccc(-n3nc(C)cc3C)cc2)cc1OC,-,-,-,7.1µM,.
COc1cccc(-c2nc(CS(=O)(=O)CC(=O)NCCc3cc(OC)ccc3OC)c(C)o2)c1,-,?,-,?,-
COc1ncc2nc(CCc3ccccc3)c(=O)n(CCC#N)c2n1,.,-,.,.,.
O=C(COc1ccc(-c2nnc(N3CCCCC3)c3ccccc23)cc1)N1CCCCC1,-,?,?,-,-
CC(C)c1ccc(C(=O)C[N+]2(C)CCOCC2)cc1,.,.,-,.,-
Cc1cccc(Nc2nc(N)c([N+](=O)[O-])c(NCc3ccccc3)n2)c1,-94,-,?,?,?
O=C(N/N=C/c1ccc(O)cc1O)c1ccc(CN2C(=O)c3cccc4cccc2c34)cc1,-101,-,?,?,2.5µM
SMILES,HCMV antiviral,FMDV inh,VACV Venus inh,HCV inh,Vaccinia mCherry
Nc1nc(CSc2nnnn2-c2ccccc2)nc(N2CCCc3ccccc32)n1,-,28µM,-,11µM,?
O=C(CCN1C(=O)/C(=C/c2cccs2)SC1=S)Nc1cccc(O)c1,-,-,-,-,-
CC(=O)O[C@H]1C=C[C@@H](NC(=O)OC(C)(C)C)C1,-,.,.,.,.
CCc1ccc(-n2nc3cc(C)c(NC(=O)c4cc(Cl)ccc4OC)cc3n2)cc1,-,-,-,.,-
Cc1cccc(NC(=O)N2CCC3(CC2)Oc2ccccc2C(=O)N3Cc2ccccc2F)c1C,-,-,-,.,-
Cc1noc(/C=C/c2ccco2)c1S(=O)(=O)N1CCC(C(=O)NCc2ccco2)CC1,-73,-,.,?,.
Cn1c(/C=C/c2ccccc2)nc2ccccc2c1=O,-,-,-,?,?
CCc1cc(C(=O)N(C)CC(=O)Nc2c(Cl)cccc2Cl)sc1C,-67,-,-,-,-
O=C(NCCC1=CCCCC1)c1ccc(Cl)c(S(=O)(=O)N2CCOCC2)c1,-66,?,.,?,.
COCCNC(=O)c1ccc2c(Cl)c3c(nc2c1)CCC3,-,-,-,-,-
Cc1sc2ncn(CCC(=O)O)c(=O)c2c1C,-,-,-,-,.
COc1ccc(-n2c(SCC(=O)Nc3nnc(C)s3)nc3c([nH]c4ccccc43)c2=O)cc1,-,-,-,.,-
COc1ccc(NC(=O)c2cc(S(=O)(=O)N3CCCC3)ccc2OC)cc1,?,-,-,-,-
COc1ccc(OC)c(CC(=O)O)c1,-,-,.,-,.
Cc1onc(-c2c(F)cccc2Cl)c1C(=O)Nc1nnc(C(F)(F)F)s1,-98,?,.,?,.
Cc1cc(C)cc(NC(=O)C2CCN(S(=O)(=O)c3cccc(-c4noc(C)n4)c3)CC2)c1,?,-,-,.,-
CC(=O)c1ccc(-c2cccc(-c3nc4ccccn4c3NC3CCCCC3)c2)cc1,-,?,?,10µM,-
O=C(CSc1nnc(-c2ccc(F)cc2)c2ccccc12)Nc1ccccc1,-63.2,-,-,-,-
CCCCNC(=S)N(C)/N=C/c1c(F)cccc1F,-89.5,-,-,?,-
CC1CCN(CC(O)COC2CC(C)CCC2C(C)C)CC1 (stereo unspecified),?,-,.,-,.
Cc1cc2ncn(/N=C/c3ccc([N+](=O)[O-])o3)c2cc1C,-62,.,16µM,11µM,28µM
Nc1c(C(O)(C(F)(F)F)C(F)(F)F)cc(C(O)(C(F)(F)F)C(F)(F)F)c2ccccc12,.,?,?,?,11.2µM
CC(=O)Nc1ccc2c(c1)Cc1cc(N3C(=O)C=CC3=O)ccc1-2,-66,-,-,-,-
COc1ccccc1C(=O)Nc1cccc(C(=O)OCc2cc(=O)n3ccsc3n2)c1,-,-,-,.,-
CCn1c(=O)c([N+](=O)[O-])c(N2CCSCC2)c2ccccc21,?,17.8µM,?,14.1µM,?
SMILES,HCMV antiviral,FMDV inh,VACV Venus inh,HCV inh,Vaccinia mCherry
CCC(CC)C(=O)N1c2ccc(F)cc2CCC1C (stereo unspecified),-,-,-,-,-
COc1ccccc1OCCCCCCN1CCOCC1,-84.2,-,.,-,.
COc1cccc(N2CCN(S(=O)(=O)c3ccc(-c4ccno4)cc3OC)CC2)c1,-,-,-,.,-
CSCCC(NS(=O)(=O)c1ccc(Cl)cc1)C(=O)O (stereo unspecified),-,-,-,-,-
COCCCN1CCN(C2Cc3ccccc3Sc3ccc(Cl)cc32)CC1 (stereo unspecified),-,-,?,-,?
O=C(CSc1n[nH]c(-c2ccccn2)n1)Nc1ccc(F)cc1,?,-,?,?,14.1µM
O=C(C=Cc1ccc(O)c(O)c1)NCC(=O)NC(Cc1ccccc1)C(=O)O (stereo unspecified),-,.,.,.,.
CC(C)C[C@H]1COc2cccc(F)c2S(=O)(=O)N1,-,.,.,.,.
O=c1[nH]c(CN2CCN(c3ccccc3Cl)CC2)nc2ccsc12,-,-,-,-,-
